# Laboratory results published in PubChem BioAssay AID1851 (National Center for Advancing Translational Sciences (NCATS), 2009).
# Hit rate of the full screen: of about 16,000 compounds, about 5,800 (36%) were called active. Roughly 23% stayed inconclusive and do not appear here. This is one part of the list. Unmarked numbers belong to inactive results. The call rests on the fitted dose curve; in most records, active means well fitted curve in the direction sought with a large enough effect; inconclusive means small, poorly fitted or top-dose-only effect, or effect the other way; inactive means no such curve, though single readings can be large or run the other way.
# Target: Cytochrome P450 2C19 (Homo sapiens) (UniProt P33261)
# Sequence (P33261 whole entry, looked up): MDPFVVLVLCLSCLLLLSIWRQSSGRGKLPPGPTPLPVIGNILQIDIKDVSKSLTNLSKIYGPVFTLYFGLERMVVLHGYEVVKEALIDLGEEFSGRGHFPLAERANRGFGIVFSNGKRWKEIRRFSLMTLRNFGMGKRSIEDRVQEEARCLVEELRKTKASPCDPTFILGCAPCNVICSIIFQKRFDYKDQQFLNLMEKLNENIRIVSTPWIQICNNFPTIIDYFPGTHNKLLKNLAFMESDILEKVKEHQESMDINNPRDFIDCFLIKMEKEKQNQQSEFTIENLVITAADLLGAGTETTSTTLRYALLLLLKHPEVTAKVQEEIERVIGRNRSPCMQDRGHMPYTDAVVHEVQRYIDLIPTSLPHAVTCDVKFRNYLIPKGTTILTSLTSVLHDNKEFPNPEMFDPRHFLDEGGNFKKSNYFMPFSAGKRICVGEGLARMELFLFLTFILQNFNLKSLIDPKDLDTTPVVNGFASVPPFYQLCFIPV
# Assay: Cytochrome panel assay with activity outcomes
# Details: recombinant CYP, pro-luciferin dealkylation, luminescence, p450-cyp2c19; series mostly up to 57.1 µM; activity, negative = inhibition: at the top concentration
# On the % scale 0 is the no-effect control and ±100 the full control effect.
SMILES,"activity, negative = inhibition",AC50
Cc1cc2c(c(=O)o1)[C@@H](O)[C@H]1O[C@@H]1C2=O,-1.32% [at 11.4 µM],–
N#CCCn1c(=O)c(-c2cccc(C#N)c2)nc2cnc(Oc3cccc(Cl)c3)nc21,-21.1%,–
CCC(C#CCN1CCCCC1)(CC)OCCC#N,–,14.1 µM (active)
CCN(CC)S(=O)(=O)c1cccc2c(N(C)C)cccc12,–,3.98 µM (active)
O=C(OC(C(=O)O)C(OC(=O)c1ccccc1)C(=O)NCc1ccccc1)c1ccccc1 (stereo not given),1.03%,–
c1ccc(CNc2nc(-c3ccc4c(c3)OCO4)nc3ccccc23)cc1,–,10 µM (active)
CC(=O)NCCNc1ncncc1-c1ccccc1C(F)(F)F,-56.5%,–
COC(=O)c1ccccc1OCC(=O)N1CCN(c2ccc(OC)cc2)CC1,–,14.1 µM (active)
CCN(C(=O)CSc1nc2cc(C(=O)OC)ccc2c(=O)n1Cc1ccco1)c1cccc(C)c1,–,1.41 µM (active)
O=C(/C=C/c1ccc2c(c1)OCO2)NCCSCc1cccc(Cl)c1,–,3.16 µM (active)
O=C(CSc1nnc(SCc2cccc3ccccc23)s1)c1ccc2c(c1)OCO2,–,2.51 µM (active)
Cn1cc(-c2nc3cnc(Oc4ccccc4)nc3n(C)c2=O)c2ccccc21,-13.6%,–
Cc1cc2nc(CCN(C(=S)NCC(C)C)C3CCCC3)[nH]c2cc1C,–,2.24 µM (active)
COc1ccccc1CNc1ncncc1-c1cccnc1,–,10 µM (active)
CN1CCN(c2ccnc(-c3ccoc3)n2)CC1,-64.3%,–
CC1(C)Cc2c(C#N)c(SCc3ccccc3)nc(N3CCOCC3)c2CO1,–,8.91 µM (active)
Cc1cc2nc3[nH]c4c(Cl)cc(Cl)cc4c3nc2cc1C,32.6% [at 11.4 µM],–
Cc1cccc(C(=O)NC(=S)N2CCN(C)CC2)c1,18.4%,–
CCN(CC)S(=O)(=O)c1cc(C(=O)OC)ccc1Cl,–,11.2 µM (active)
C#CCCCO/N=C1/[C@H]2O[C@@H]2[C@@H](O)[C@H]2[C@H]1CCn1c(=O)n(C)c(=O)n12,-3.85% [at 11.4 µM],–
CCCCNc1ccc(C(=O)OCCOCCOCCOCCOCCOCCOCCOCCOCCOC)cc1,2.87% [at 25.6 µM],–
c1ccc2c(CSCc3cccc4ccccc34)cccc2c1,–,0.126 µM (active)
CCOC(=O)N/N=C/c1ccc(F)cc1,-26%,–

SMILES,"activity, negative = inhibition",AC50
CCC(=O)Nc1nonc1-c1nc2ccccc2n1N(C(=O)CC)C(=O)CC,-13.8%,–
CS(=O)(=O)Nc1cccc(-c2cncnc2Nc2ccc(F)cc2)c1,-34.9%,–
N[C@@H](Cc1cccc([N+](=O)[O-])c1)C(=O)O,-6.46% [at 11.4 µM],–
O=S(=O)(c1ccccc1)N1N=C(c2cccs2)CC1c1ccc(Br)cc1 (stereo not given),–,2 µM (active)
Cn1cc(-c2nc3cnc(Oc4ccccc4)nc3n(CCC#N)c2=O)c2ccccc21,-14.4%,–
COC(=O)C/C=C\[C@@H](C)[C@@H](/C=N\O[C@@H](C)CN1CCCCc2nc(C)c(C)cc21)NS(=O)(=O)c1ccc(C)cc1,-9.76% [at 11.4 µM],–
O=C(Nc1ccc2c(c1)OCCO2)c1cccc2nc3ccccc3nc12,–,4.47 µM (active)
c1ccc([P+](CC[P+](c2ccccc2)(c2ccccc2)c2ccccc2)(c2ccccc2)c2ccccc2)cc1,-40.8% [at 11.4 µM],–
O=C(COc1ccccc1-c1ccccc1)N/N=C/c1cccc2ccccc12,–,2.24 µM (active)
N#Cc1cc(-c2ccccc2)cnc1Sc1ccc(Cl)cc1,–,4.47 µM (active)
C[N+](C)(C)CC(=O)O,10.6%,–
CCCN(CCC)CCCNC(=O)c1ccc2c(c1)N(CC)C(=O)c1ccccc1S2=O (stereo not given),33.6%,–
Cc1ccc(C(=O)NNC(=O)CSc2nnc(-c3ccncc3)n2-c2ccc(C)cc2)cc1,–,5.62 µM (active)
N#Cc1ccc(CN2CCCC3(CCN(S(=O)(=O)c4ccccc4)CC3)C2)cc1,–,15.8 µM (active)
O=C(CN1C(=O)C2C3C=CC(C3)C2C1=O)Nc1ccc2c(c1)OCCO2 (stereo not given),-37.3%,–
CN(Cc1ccco1)C(=O)C1CCC(=O)N1Cc1ccc(F)cc1 (stereo not given),–,17.8 µM (active)
COC(=O)[C@@]1(Cc2ccccc2)[C@H]2c3cc(C(=O)N4CCCC4)n(Cc4ccccn4)c3C[C@H]2CN1C(=O)c1ccccc1,–,10 µM (active)
COc1cccc(-c2[nH]nc3c2C(c2ccsc2)C(C#N)=C(N)O3)c1 (stereo not given),–,0.447 µM (active)
C[N+]1(CCC[N+]2(C)C[C@H]3[C@H](C2)[C@H]2C=C[C@@H]3CC2)CCOCC1 (stereo not given in full),-6.43% [at 11.4 µM],–
COc1cccc(-c2csc(N3CCN(C(=S)Nc4ccccc4)CC3)n2)c1,–,1.78 µM (active)
Cc1ccc(OCC(O)CNC(=O)c2ccccc2C(=O)O)cc1 (stereo not given),–,20 µM (active)
CC(C)=CCC/C(C)=C/CO/N=C1/C[C@@H](O)[C@@H](O)[C@@H]2[C@@H]3C(=O)N(Cc4ccc5c(c4)OCO5)C(=O)[C@H]3CC[C@@H]12,17.2% [at 11.4 µM],–
